In PubChem BioAssay AID1159580 (chemical genetic matrix, 2015):
Where “and” joins values, the source holds several entries; their conditions need not be identical. Identical values can stand only once. Screen size: about 5,500 compounds; about 2,000 (36%) were called active. Inconclusive results (about 18%) are left out. Cut-off read from the data, not from the text of the source: active = normalized growth mostly below about 0.91 (no sharp cut-off); inconclusive = no clear call, values can overlap the other calls; inactive = mostly above about 0.92. This is one part of the list.

Assay: chemical genetic growth profiling, strain panel (AID 1159580);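 note: tested at 20 µM; growth read once vehicle control cultures reached saturation at 30 °C; 1 = growth at the plate median or of vehicle wells; lower values mean less growth of the strain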
Conditions: S. cerevisiae deletion strains, growth OD

Measured: normalized growth

CCCC(=O)Nc1ncnc2c1ncn2C1O[C@@H]2COP(=O)(O)O[C@H]2[C@H]1OC(=O)CCC (stereo not given in full)
inactive: locus YAL013W, strain DEP1, hits give low values 1 | locus YAL021C, strain ccr4, hits give low values 0.981 | locus YAL026C, strain drs2, hits give low values 0.986 | locus YAL030W, strain snc1, hits give low values 0.994 | locus YBL061C, strain skt5, hits give low values 0.97 | locus YBR009C, strain hhf1, hits give low values 0.962 | locus YBR021W, strain FUR4, hits give low values 0.999 | locus YBR023C, strain chs3, hits give low values 0.974 | locus YBR171W, strain sec66, hits give low values 0.971 | locus YBR229C, strain ROT2, hits give low values 1.01 | locus YBR231C, strain swc5, hits give low values 0.995 | locus YBR279W, strain paf1, hits give low values 0.981 | locus YCL011C, strain gbp2, hits give low values 0.958 | locus YCL016C, strain dcc1, hits give low values 0.952 | locus YCL029C, strain bik1, hits give low values 1.02 | locus YCL061C, strain MRC1, hits give low values 0.977 | locus YCL069W, strain vba3, hits give low values 0.974 | locus YCR088W, strain abp1, hits give low values 0.984 | locus YDL005C, strain med2, hits give low values 0.982 | locus YDL035C, strain GPR1, hits give low values 1.02 | locus YDL040C, strain nat1, hits give low values 0.987 | locus YDL074C, strain BRE1, hits give low values 1 | locus YDL101C, strain DUN1, hits give low values 1.01 | locus YDL134C, strain PPH21, hits give low values 1.01 | locus YDL185W, strain tfp1, hits give low values 1.02 | locus YDL192W, strain arf1, hits give low values 1.01 | locus YDR001C, strain nth1, hits give low values 0.986 | locus YDR069C, strain doa4, hits give low values 0.999 | locus YDR101C, strain arx1, hits give low values 1.02 | locus YDR137W, strain rgp1, hits give low values 0.973 | locus YDR150W, strain NUM1, hits give low values 1 | locus YDR159W, strain sac3, hits give low values 1.01 | locus YDR162C, strain NBP2, hits give low values 1.01 | locus YDR195W, strain ref2 1 | locus YDR297W, strain sur2, hits give low values 0.985 | locus YDR318W, strain mcm21, hits give low values 1.02 | locus YDR334W, strain swr1, hits give low values 0.975 | locus YDR335W, strain msn5, hits give low values 0.988 | locus YDR388W, hits give low values 1.02 | locus YDR392W, strain spt3, hits give low values 0.869 | locus YDR502C, strain sam2, hits give low values 1.01 | locus YEL003W, strain gim4, hits give low values 0.995 | locus YEL037C, strain rad23, hits give low values 0.984 | locus YEL061C, strain CIN8 (second series), hits give low values 0.985 | locus YEL061C, strain CIN8, hits give low values 1.01 | locus YER015W, strain faa2, hits give low values 0.98 | locus YER016W, strain bim1, hits give low values 0.975 | locus YER110C, hits give low values 1.03 | locus YER111C, strain swi4, hits give low values 0.973 | locus YER155C, strain BEM2 (second series), hits give low values 1.01 | locus YER155C, strain BEM2, hits give low values 0.996 | locus YER167W, strain BCK2, hits give low values 1.01 | locus YFR010W, strain ubp6, hits give low values 0.988 | locus YGL078C, strain dbp3, hits give low values 1.02 | locus YGL086W, strain mad1, hits give low values 1 | locus YGL167C, strain pmr1, hits give low values 0.981 | locus YGL173C, strain kem1, hits give low values 0.979 | locus YGL227W, strain vid30, hits give low values 0.978 | locus YGL240W, strain doc1, hits give low values 1.02 | locus YGL248W, strain PDE1, hits give low values 1.01 | locus YGL253W, strain hxk2, hits give low values 0.996 | locus YGR135W, strain pre9, hits give low values 1.03 | locus YGR229C, strain SMI1, hits give low values 1.01 | locus YGR252W, strain gcn5, hits give low values 1.04 | locus YHR013C, strain ard1, hits give low values 0.973 | locus YHR027C, strain rpn1, hits give low values 0.979 | locus YHR030C, strain SLT2, hits give low values 1 and 1.02 | locus YHR079C, strain IRE1 (second series), hits give low values 1.02 | locus YHR079C, strain IRE1, hits give low values 1.03 | locus YHR094C, strain hxt1, hits give low values 1.02 | locus YHR129C, strain ARP1, hits give low values 1 | locus YHR142W, strain chs7, hits give low values 0.944 | locus YHR200W, strain rpn10, hits give low values 1.02 | locus YIL066C, strain RNR3, hits give low values 1.02 | locus YIL073C, strain SPO22, hits give low values 1.06 | locus YIL125W, strain kgd1, hits give low values 1.02 | locus YIR030C, strain dcg1, hits give low values 1.02 | locus YJL092W, strain hpr5, hits give low values 0.985 | locus YJL095W, strain BCK1 (second series), hits give low values 0.979 | locus YJL095W, strain BCK1, hits give low values 1 and 1.03 | locus YJL115W, strain asf1, hits give low values 0.985 | locus YJL129C, strain trk1, hits give low values 0.949 | locus YJL134W, strain LCB3, hits give low values 1.01 | locus YJL154C, strain vps35, hits give low values 0.97 | locus YJL164C, strain tpk1, hits give low values 0.968 | locus YJL166W, strain qcr8, hits give low values 1.01 | locus YJL168C, strain set2, hits give low values 1.03 | locus YJL187C, strain SWE1 (second series), hits give low values 1 | locus YJL187C, strain SWE1, hits give low values 0.992 | locus YJR043C, strain POL32, hits give low values 1.01
